{"source": "PubChem BioAssay AID504904", "about": "(The Scripps Research Institute Molecular Screening Center, 2011)", "note": "The other results are listed elsewhere or left out. Values without a mark were called inactive. Activity calls are given as the source filed them. Rule as the data show it: active = activation above about 18%; inactive = the rest."}
{"molecular_target": "Mu-type opioid receptor (Homo sapiens) + Delta-type opioid receptor (Homo sapiens) (UniProt P35372+P41143)", "sequence (P35372 whole entry, looked up)": "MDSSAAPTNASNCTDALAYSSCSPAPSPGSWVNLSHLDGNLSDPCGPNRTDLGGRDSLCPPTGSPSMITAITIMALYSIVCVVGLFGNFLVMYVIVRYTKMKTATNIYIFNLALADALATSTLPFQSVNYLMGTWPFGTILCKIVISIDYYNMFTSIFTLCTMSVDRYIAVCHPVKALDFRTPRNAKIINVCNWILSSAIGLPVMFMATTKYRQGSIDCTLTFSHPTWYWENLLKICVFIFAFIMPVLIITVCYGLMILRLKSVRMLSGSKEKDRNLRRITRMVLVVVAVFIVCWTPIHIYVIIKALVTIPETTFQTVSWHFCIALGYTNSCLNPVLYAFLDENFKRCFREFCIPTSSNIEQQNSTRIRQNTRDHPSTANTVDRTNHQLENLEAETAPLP", "sequence (P41143 whole entry, looked up)": "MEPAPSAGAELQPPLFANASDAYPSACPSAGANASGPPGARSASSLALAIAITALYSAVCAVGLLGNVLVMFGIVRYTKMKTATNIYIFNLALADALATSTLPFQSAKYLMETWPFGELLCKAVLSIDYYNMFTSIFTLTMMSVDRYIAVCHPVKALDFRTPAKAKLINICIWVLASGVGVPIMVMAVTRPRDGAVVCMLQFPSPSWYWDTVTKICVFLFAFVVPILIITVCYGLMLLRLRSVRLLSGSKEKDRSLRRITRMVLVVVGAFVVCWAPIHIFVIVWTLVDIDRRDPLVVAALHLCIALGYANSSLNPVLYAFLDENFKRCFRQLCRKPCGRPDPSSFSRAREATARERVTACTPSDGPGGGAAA", "experiment": "OPRM1-OPRD1 heterodimer formation agonism – cell-based, luminescence, confirmation (AID 504904);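 also: 0% = vehicle-treated cells and 100% = reference agonist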", "conditions": "cells, MOR-DOR heterodimerization, luminescence complementation; at 9.3 µM; stronger effect = higher value"}
{"smiles": "C[C@]12CC[C@H](O)C[C@H]1CC[C@@H]1C2CC[C@]2(C)[C@@H](C3=CC(=O)OC3)[C@@H](O)C[C@]12O", "note": "(some centres undefined)", "activation": "-3.86%"}
{"smiles": "COC1C(O)C(C)OC(OC2CCC3(C=O)C(CCC4C3CCC3(C)C(C5=CC(=O)OC5)CCC43O)C2)C1O", "note": "(centres undefined)", "activation": "51.8% (active)"}
{"smiles": "CCC1(C)CC(CCNCc2ccc(N(C)C)cc2)(c2ccc(F)cc2)CCO1", "note": "(centres undefined)", "activation": "137% (active)"}
{"smiles": "CCOC(=O)C1(CCc2ccccc2)CCN(Cc2ccco2)CC1", "activation": "41.4% (active)"}
